Inconclusive results are not listed. Activity calls are given as the source filed them. Unless noted, calls come from the whole dose curve; as a rule, active = well fitted curve in the direction sought with a large enough effect in the repeat runs; inconclusive = weak or mixed curves; inactive = no such curve, though single readings can be large; an effect the other way counts as inactive or inconclusive.
Legend:
[1] = qHTS assay to identify small molecule antagonists of the estrogen related receptor (ERR) signaling pathway from Tox21 library - cell viability counter screen (AID 1224834); note: nearly all actives have a fitted effect of over 30% in size
Procedure, shortened: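 Viability readout (CellTiter-Fluor fluorescence, 30 min at 37 C) multiplexed with the ERR assay; cells treated 17.5 h at 37 C with compounds delivered in DMSO.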

[2] = target: Luciferin 4-monooxygenase (Photinus pyralis) (UniProt P08659); assay: qHTS assay to identify small molecule inhibitors of firefly luciferase (AID 1224835); note: nearly all actives have a fitted effect of over 25% in size; note: potency is the fitted concentration of half-maximal effect
Procedure, shortened: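 Inhibition of purified Photinus luciferase is measured by luminescence. Substrate levels (D-luciferin, ATP) sit at their KM values. Each compound is tested in a concentration series.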

[3] = qHTS assay to identify small molecule agonists of the constitutive androstane receptor (CAR) signaling pathway - cell viability counter screen (AID 1224836); note: series mostly up to about 92 µM; nearly all actives have a fitted effect of over 45% in size
Procedure, shortened: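 Cells were seeded and incubated 4 hrs. Compounds were added across 15 concentrations together with PK11195 at 0.75 uM final. Plates were incubated 23 hrs at 37 C. CellTiter-Fluor was added and fluorescence measured.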

[4] = qHTS assay to identify small molecule antagonists of the constitutive androstane receptor (CAR) signaling pathway - cell viability counter screen (AID 1224837); note: series mostly up to about 92 µM; nearly all actives have a fitted effect of over 45% in size
Procedure, shortened: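 Fluorescence from CellTiter-Fluor served as the viability signal. Human hepatoma HepG2 cells stably bearing hCAR and CYP2B6-2.2kb received compound plus CITCO (50 nM final) for 23 hr.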

[5] = target: Nuclear receptor subfamily 1 group I member 3 (Homo sapiens) (UniProt Q14994); assay: qHTS assay to identify small molecule antagonists of the constitutive androstane receptor (CAR) signaling pathway (AID 1224838);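 note: HepG2 cells stably expressing hCAR with CYP2B6 luciferase reporter stimulated by CITCO; nearly all actives have a fitted effect of over 40% in size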
Procedure, shortened: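 Quantitative HTS in double-stable HepG2-CYP2B6-hCAR cells. After 4 h plating, cells get compound (15 concentrations) and CITCO at 50 nM final, incubate 24 h at 37 C, then ONE-Glo luminescence is read.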

[6] = target: Nuclear receptor subfamily 1 group I member 3 (Homo sapiens) (UniProt Q14994); assay: qHTS assay to identify small molecule agonists of the constitutive androstane receptor (CAR) signaling pathway (AID 1224839); note: nearly all actives have a fitted effect of over 15% in size; note: potency is the fitted concentration of half-maximal effect
Procedure, shortened: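 Cells were plated and incubated 4 hrs, then dosed with compounds at 15 concentrations. PK11195 was added to 0.75 uM final. After 24 hrs at 37 C, luciferase luminescence was measured.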

[7] = qHTS assay to identify small molecule antagonists of the estrogen related receptor signaling pathway with the pleiotropic PPARgamma coactivator (PGC) from Tox21 10K library - cell viability counter screen (AID 1224840; active = well fitted cell-killing curve with a large enough effect in the repeat runs, not every such curve was filed as active; note: nearly all actives have a fitted effect of over 40% in size)
Procedure, shortened: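 Compounds in DMSO, alongside positive and negative controls, were pinned onto PGC/ERR cells (2,000 per well). Exposure lasted 17.5 hours at 37 C, followed by a 30-minute CellTiter-Fluor incubation and fluorescence reading.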

[8] = qHTS assay to identify small molecule antagonists of the estrogen related receptor signaling pathway with the pleiotropic PPARgamma coactivator (PGC) from Tox21 10K library (AID 1224841; call rule not given here; note: actives are mostly falling curves and most rising ones were filed inactive; nearly all actives have a fitted effect of over 50% in size; note: potency is the fitted concentration of half-maximal effect)
Procedure, shortened: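 Compound exposure ran 18 hours at 37 C in PGC/ERR cells (2,000/well) that had first rested 6 hours in a 37 C/5% CO2 incubator. Luciferase activity was then detected with One-Glo after a 30-minute room-temperature step.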

[9] = qHTS assay to identify small molecule agonists of the estrogen related receptor signaling pathway with the pleiotropic PPARgamma coactivator (PGC) from Tox21 10K library (AID 1224842); note: nearly all actives have a fitted effect of over 15% in size
Procedure, shortened: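 Luminescence from One-Glo (30 min, room temperature) measured after PGC/ERR cells had 18 h at 37 C with pinned compound (23 nL in DMSO). Cells had been seeded at 2,000 per well and pre-incubated 6 h.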

[10] = target: Thyrotropin receptor (Homo sapiens) (UniProt P16473); assay: qHTS assay to identify small molecule agonists of the thyroid stimulating hormone receptor (TSHR) signaling pathway (AID 1224843; calls by dose curve; note: nearly all actives have a fitted effect of over 45% in size; note: potency is the fitted concentration of half-maximal effect)
Procedure, shortened: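 Screening of the Tox21 10K collection used HEK293 cells engineered with TSHR at 800 cells per well. After a 30-min room-temperature compound exposure, HTRF cAMP reagents were added and fluorescence recorded 1 h later.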

Measured: Potency

Nuclear receptor subfamily 1 group I member 3 (Homo sapiens), sequence (Q14994 whole entry, looked up): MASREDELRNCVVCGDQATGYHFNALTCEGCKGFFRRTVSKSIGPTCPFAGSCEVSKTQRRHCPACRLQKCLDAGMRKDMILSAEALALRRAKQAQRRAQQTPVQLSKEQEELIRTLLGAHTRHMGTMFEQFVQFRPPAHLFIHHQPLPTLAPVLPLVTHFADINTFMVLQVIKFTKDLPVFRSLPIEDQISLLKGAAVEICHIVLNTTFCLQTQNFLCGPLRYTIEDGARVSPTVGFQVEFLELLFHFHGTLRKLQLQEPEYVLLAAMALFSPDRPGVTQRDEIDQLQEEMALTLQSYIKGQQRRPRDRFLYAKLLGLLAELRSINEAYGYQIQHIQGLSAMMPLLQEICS
Thyrotropin receptor (Homo sapiens), sequence (P16473 whole entry, looked up): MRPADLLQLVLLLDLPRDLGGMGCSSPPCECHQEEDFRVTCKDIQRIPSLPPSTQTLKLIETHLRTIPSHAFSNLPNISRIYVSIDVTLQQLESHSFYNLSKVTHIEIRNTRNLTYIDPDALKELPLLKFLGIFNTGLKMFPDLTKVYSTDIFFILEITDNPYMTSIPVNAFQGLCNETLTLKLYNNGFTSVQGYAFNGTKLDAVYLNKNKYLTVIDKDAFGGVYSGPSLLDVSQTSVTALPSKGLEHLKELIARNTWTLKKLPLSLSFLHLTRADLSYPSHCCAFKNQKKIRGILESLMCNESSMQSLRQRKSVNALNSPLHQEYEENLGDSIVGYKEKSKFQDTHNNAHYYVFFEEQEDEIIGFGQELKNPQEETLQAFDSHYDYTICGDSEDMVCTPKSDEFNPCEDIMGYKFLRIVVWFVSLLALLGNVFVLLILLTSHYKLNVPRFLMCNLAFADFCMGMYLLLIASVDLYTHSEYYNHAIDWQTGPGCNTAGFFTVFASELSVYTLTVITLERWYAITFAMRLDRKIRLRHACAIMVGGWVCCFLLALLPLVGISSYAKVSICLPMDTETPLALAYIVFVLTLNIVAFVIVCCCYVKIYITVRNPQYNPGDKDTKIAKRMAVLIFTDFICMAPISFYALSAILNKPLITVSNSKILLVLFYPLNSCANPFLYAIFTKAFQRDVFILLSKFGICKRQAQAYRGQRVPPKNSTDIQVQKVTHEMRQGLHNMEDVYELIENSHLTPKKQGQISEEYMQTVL
Luciferin 4-monooxygenase (Photinus pyralis), sequence (P08659 whole entry, looked up): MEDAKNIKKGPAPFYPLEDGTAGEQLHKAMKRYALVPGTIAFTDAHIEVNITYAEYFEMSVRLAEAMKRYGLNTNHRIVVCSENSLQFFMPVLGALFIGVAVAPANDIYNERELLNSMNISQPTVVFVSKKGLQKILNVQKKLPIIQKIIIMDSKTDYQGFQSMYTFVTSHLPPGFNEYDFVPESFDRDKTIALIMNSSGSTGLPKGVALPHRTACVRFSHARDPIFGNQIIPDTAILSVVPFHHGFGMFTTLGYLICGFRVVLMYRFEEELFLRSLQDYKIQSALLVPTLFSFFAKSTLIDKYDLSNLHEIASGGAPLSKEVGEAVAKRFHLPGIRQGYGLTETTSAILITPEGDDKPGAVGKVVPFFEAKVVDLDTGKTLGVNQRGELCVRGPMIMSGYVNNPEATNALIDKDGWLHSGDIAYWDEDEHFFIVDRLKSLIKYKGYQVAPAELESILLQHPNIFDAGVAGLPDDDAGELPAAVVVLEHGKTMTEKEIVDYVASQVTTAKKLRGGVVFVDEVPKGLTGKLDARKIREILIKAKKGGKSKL

Cc1ccccc1CO[C@@H]1C[C@@]2(C(C)C)CC[C@]1(C)O2
not listed: [8] | [9] | [10]
inactive: all other assays above

COc1cc2c(cc1OC)[C@@]13CCN4CC5=CCO[C@H]6CC(=O)N2[C@H]1[C@H]6[C@H]5C[C@H]43
not listed: [8] | [9] | [10]
inactive: all other assays above

Cc1cc(C)nc(Nc2ccccc2)n1
active: [6] 61.1 µM
inactive: all other assays above

[Cl][Sn]([Cl])([Cl])[Cl]
not listed: [8] | [9] | [10]
inactive: all other assays above

CCCCN(CCCCO)N=O
inactive: all assays above

CCOP(=S)(OCC)Oc1cc(-c2ccccc2)on1
active: [2] 31.7 µM | [6] 34.4 µM
inactive: [1] | [3] | [4] | [5] | [7]

COC(=O)C(C)Oc1ccc(Oc2ccc(Cl)cc2Cl)cc1 (centres undefined)
not listed: [10]
inactive: all other assays above

CCCCC(=O)Cl
inactive: all assays above

COc1cc(OC)nc(Oc2cccc(Oc3nc(OC)cc(OC)n3)c2C(=O)O)n1
not listed: [8] | [9] | [10]
inactive: all other assays above

CC(Oc1ccc(Oc2ncc(C(F)(F)F)cc2Cl)cc1)C(=O)O (centres undefined)
active: [8] 27.3 µM
inactive: all other assays above

Cc1cc(C)c(C(=O)P(=O)(C(=O)c2c(C)cc(C)cc2C)c2ccccc2)c(C)c1
inactive: all assays above

CC(CCc1ccccc1)NC(C)C(O)c1ccc(O)cc1 (centres undefined)
not listed: [8] | [9]
inactive: all other assays above

O=C(N[C@H]1CN2CCC1CC2)c1cc2ccoc2cn1
not listed: [8] | [9]
inactive: all other assays above

Nc1cnn(-c2ccccc2)c(=O)c1Cl
not listed: [8] | [9]
inactive: all other assays above

CSc1ccc(C(=O)C(C)(C)N2CCOCC2)cc1
active: [6] 30.6 µM | [10] 2.73 µM
not listed: [8]
inactive: all other assays above

O=S(=O)(O)C(F)(F)C(F)(F)C(F)(F)C(F)(F)C(F)(F)C(F)(F)F
not listed: [8] | [9]
inactive: all other assays above

C=CC1CC=CCC1 (centres undefined)
not listed: [8] | [9]
inactive: all other assays above

CC(=O)C(Cl)Cl
inactive: all assays above

O=[N+]([O-])c1cccc(O)c1
not listed: [8] | [9]
inactive: all other assays above

OCCSCSCCO
not listed: [8] | [9]
inactive: all other assays above

O=C(O)c1cccc(Cl)c1
not listed: [8] | [9]
inactive: all other assays above

C(CCOCC1CO1)COCC1CO1 (centres undefined)
not listed: [8] | [9]
inactive: all other assays above

CCCSP(=O)(OCC)Oc1ccc(Br)cc1Cl (centres undefined)
active: [6] 13.3 µM
not listed: [8] | [9]
inactive: all other assays above

CCC1(c2ccccc2)C(=O)N=C(O)NC1=O (centres undefined)
not listed: [8] | [9]
inactive: all other assays above

Cc1ncc2n1-c1ccc(Cl)cc1C(c1ccccc1F)=NC2
not listed: [9]
inactive: all other assays above

CNC(=O)Oc1c(C(C)(C)C)cc(C)cc1C(C)(C)C
active: [6] 10.9 µM
not listed: [8] | [9]
inactive: all other assays above

ClC(Cl)Br
not listed: [8] | [9]
inactive: all other assays above

COC(=O)c1ccccc1S(=O)(=O)NC(=O)Nc1nc(C)cc(C)n1
not listed: [8] | [9]
inactive: all other assays above

— PubChem BioAssay (Tox21)
